GDH-TPI counter = GDH-TPI coupled enzyme inhibition counter-screen | actives 1.2% (n = 360,000) | GDH-TPI coupled enzyme counterscreen, NADH absorbance | inhibition, % at 4.8 µM | AID 588335; in the data active = inhibition above about 30%;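 note: 0% = DMSO wells and 100% = wells lacking the enzyme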
BoNT A protease = inhibitors of Botulinum neurotoxin A light chain protease; actives 0.17% (n = 360,000); inhibition, % at 10 µM; multiplex microsphere protease substrate cleavage, flow cytometry; note: plate controls were buffer without enzyme for full effect and enzyme alone for no effect
Anthrax LF inh2 = blocks Bacillus anthracis lethal factor protease; multiplex microsphere protease cleavage assay, LF; inhibition, % at 10 µM; actives 0.12% (n = 360,000); AID 588501; note: plate controls were buffer without enzyme for full effect and enzyme alone for no effect
Target sequence (P15917 whole entry, looked up): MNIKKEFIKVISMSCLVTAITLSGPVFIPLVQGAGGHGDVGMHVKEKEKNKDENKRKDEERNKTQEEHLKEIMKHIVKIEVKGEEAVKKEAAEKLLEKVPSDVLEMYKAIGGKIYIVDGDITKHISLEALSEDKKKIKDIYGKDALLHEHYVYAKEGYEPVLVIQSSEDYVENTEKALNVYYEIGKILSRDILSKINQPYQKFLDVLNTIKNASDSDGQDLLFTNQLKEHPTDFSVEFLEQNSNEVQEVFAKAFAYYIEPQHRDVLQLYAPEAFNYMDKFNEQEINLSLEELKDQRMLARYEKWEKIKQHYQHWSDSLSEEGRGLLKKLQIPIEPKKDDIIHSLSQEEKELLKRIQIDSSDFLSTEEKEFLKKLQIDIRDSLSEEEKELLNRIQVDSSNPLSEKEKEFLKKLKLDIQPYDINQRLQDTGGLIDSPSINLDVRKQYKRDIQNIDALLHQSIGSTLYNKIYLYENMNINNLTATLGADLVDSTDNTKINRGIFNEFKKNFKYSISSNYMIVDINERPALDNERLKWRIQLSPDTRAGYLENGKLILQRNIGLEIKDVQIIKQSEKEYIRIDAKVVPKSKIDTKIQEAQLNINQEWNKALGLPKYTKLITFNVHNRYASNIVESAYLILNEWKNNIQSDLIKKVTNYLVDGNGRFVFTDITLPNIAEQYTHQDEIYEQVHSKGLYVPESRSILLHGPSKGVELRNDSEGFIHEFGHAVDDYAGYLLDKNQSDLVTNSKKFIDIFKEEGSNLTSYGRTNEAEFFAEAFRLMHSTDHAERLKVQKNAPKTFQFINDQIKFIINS
FBA Mtb inh = inhibits M. tuberculosis FBA enzyme; P9WQA3; inhibition, % at 1 µM; actives 2.3% (n = 360,000); purified M. tuberculosis FBA, fluorescence read-out; in the data active = inhibition above about 27%;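 note: 0% = vehicle and 100% = reference inhibitor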
Bead autofluor = counter-screen for toxin protease inhibitors: compound fluorescence; fluorescence intensity (no concentration beside the values); compound autofluorescence counterscreen, microsphere flow cytometry; hits give high values; actives 3.1% (n = 360,000); in the data active = fluorescence intensity above about 16000; inconclusive = no clear call, values can overlap the other calls
BoNT-F LC inh = blocks Botulinum neurotoxin F light chain protease. Multiplex microsphere protease cleavage assay, flow cytometry. inhibition, % at 10 µM. actives 0.22% (n = 360,000). AID 588497; in the data active = inhibition above about 35%, passing the limit was not always enough; inconclusive = no clear call, values can overlap the other calls; note: plate controls were buffer without enzyme for full effect and enzyme alone for no effect
The depositor's hits bear a star; ? = inconclusive. Shown are actives, neighbours in structure and some others; about 6.6% of the full set was active somewhere. Cut-off read from the data, not from the text of the source, unless noted: active = inhibition above about 30%; inconclusive = no clear call, values can overlap the other calls; inactive = below that.

SMILES | GDH-TPI counter | BoNT A protease | Anthrax LF inh2 | FBA Mtb inh | Bead autofluor | BoNT-F LC inh
COc1ccc(-c2[nH]ncc2-c2cnn(-c3ccccc3)c2)c(O)c1 | 6 | 0 | -1 | 0 | 22408* | -4
CCc1nnc(NC(=O)c2ccc(NS(=O)(=O)c3ccccc3)cc2)s1 | 34* | 0 | -10 | 10 | 9809 | -1
Cc1ccc(NC(=O)CSc2nnc3c(n2)[nH]c2ccccc23)cc1 | 7 | 0 | -8 | -4 | 3731 | -12
Cc1ccc2nc(CSc3nnc(-c4ccco4)o3)cc(=O)n2c1 | 28 | 0 | -5 | 4 | 5877 | -5
Cc1cc(C)nc(NS(=O)(=O)c2ccc(NC(=O)CCN3C(=O)c4ccccc4C3=O)cc2)n1 | 16 | -2 | 0 | 1 | 16582* | -4
Cc1ccccc1C(=O)NNC(=O)CCC(=O)Nc1cccc(Cl)c1C | 7 | 1 | -2 | 3 | 1937 | 4
CC1(C)COC(c2cc3c(cc2Br)OCO3)OC1 | 7 | 0 | 6 | 1 | 3737 | 3
N#Cc1c(NC(=O)COC(=O)c2ccc(S(=O)(=O)N3CCCC3)cc2)sc2c1CCCCC2 | 6 | 0 | -1 | -1 | 2051 | 0
O=S(=O)(Nc1ccc(N2CCCCC2)cc1)c1ccc(F)c(F)c1 | 10 | -1 | -3 | 1 | 2699 | -13
O=C(c1ccc(N2CCN(C(=O)c3ccccc3Br)CC2)cc1)c1cccc(F)c1 | 18 | -2 | -3 | 3 | 5759 | -14
Cc1cc(-c2ccccc2)[nH]c(=O)c1S(=O)(=O)c1ccc(Cl)cc1 | -3 | 0 | -12 | 20 | 9861 | -1
c1ccc(-c2nc(NC3CC3)nc(-n3ccnc3)n2)cc1 | -7 | -6 | 2 | -2 | 21514* | -9
COc1ccc(Cn2c(CCC(=O)NCc3ccco3)nc3cccnc32)cc1 | 5 | 2 | -1 | 4 | 22452* | -2
CCCc1cc(=O)oc2cc(OCC(=O)NC(Cc3ccc(Cl)cc3)C(=O)O)ccc12 (stereo unspecified) | 2 | 0 | 6 | 18 | 5045 | -2
CCOC(=O)c1c(NC(=O)CSc2nnc(Cc3ccccc3)o2)sc(C(C)=O)c1C | 19 | ? | -3 | 3 | 18103* | -11
CC(C)(C)OC(=O)C[C@@H]1C/C=C\C[C@@H](CC(=O)N[C@H](CO)Cc2ccccc2)C(=O)N2CCC[C@H]2COC1=O | 4 | -1 | -1 | 1 | 4149 | -11
CN(C)CCNC(=O)c1nn(C)c2c1CCc1ccccc1-2 | -11 | 2 | 9 | -2 | 3612 | 4
O=C(COc1ccccc1F)c1ccc(O)cc1O | 50* | 4 | -5 | -2 | 20781* | 6
CCCCc1cc(=O)oc2cc(OCC(=O)N3CCC(C(=O)O)(c4ccccc4)CC3)ccc12 | 13 | 0 | -1 | 10 | 5689 | 0
CCOC(=O)N(C)S(=O)(=O)c1ccccc1[N+](=O)[O-] | 14 | 0 | 0 | 3 | 4037 | -1
CCOc1cccc(OCCNC2CCCC2)c1 | -2 | 0 | 5 | 9 | 3611 | 5
O=C(Nc1ccc(N2CCCCC2)cc1)c1ccc2c(c1)OCCO2 | 21 | ? | -3 | 2 | 23082* | -2
O=C(Nc1nncs1)C(Sc1ccccc1)c1ccccc1 (stereo unspecified) | -3 | 0 | -2 | 0 | 2469 | -7
Cc1ccc2cc3cc(C(=O)NCCCN4CCCC4=O)oc3nc2c1 | 22 | -2 | -3 | 156* | 6512 | 1
O=C(NC(C(=O)c1ccccc1)n1cnccc1=O)c1ccccc1 (stereo unspecified) | 10 | -1 | -4 | 0 | 3740 | -17
SMILES | GDH-TPI counter | BoNT A protease | Anthrax LF inh2 | FBA Mtb inh | Bead autofluor | BoNT-F LC inh
CCOC(=O)c1c(C)[nH]c(C(=O)COC(=O)C(C)N2C(=O)C3CCCCC3C2=O)c1C (stereo unspecified) | 8 | -8 | -3 | 0 | 24956* | -9
O=C(COc1ccc(Cl)cc1Cl)NC(=O)N1CCOCC1 | 21 | -2 | 0 | 3 | 16969* | -1
O=C1CCCC2=C1C(c1ccc(O)cc1)c1c(ccc3ccccc13)N2 (stereo unspecified) | 4 | 0 | -3 | 160* | 4646 | -1
Clc1cccc(Oc2cnc3ccccc3n2)c1 | 18 | 1 | -1 | -2 | 16039 | 1
CC(=NCCN1CCCCC1)c1c(O)[nH]c(=O)[nH]c1=O | 20 | -1 | -1 | 1 | 16267* | -1
Cc1noc(C)c1C(=O)Nc1nnc(-c2ccccc2)s1 | 35* | 0 | -5 | 7 | 2466 | 2
O=C(Nc1ccccc1NS(=O)(=O)c1ccc(F)cc1)C1CCC1 | -4 | 0 | -8 | -1 | 3951 | -5
Cc1cccc(OC(=O)N2CCOCC2)c1 | 3 | -1 | -3 | -3 | 24289* | 0

Screening data: PubChem BioAssay, several laboratories
